# CYP2C9 inh = blocks human cytochrome P450 2C9 | P11712 | inhibition, % at 5 µM | hit rate 20% among 96,000 | CYP2C9 Supersomes, luciferin-H conversion, luminescence;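 active = blocking of liver enzyme CYP2C9 beyond about 50% at 5 µM, limit read from the data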
# Target sequence (P11712 whole entry, looked up): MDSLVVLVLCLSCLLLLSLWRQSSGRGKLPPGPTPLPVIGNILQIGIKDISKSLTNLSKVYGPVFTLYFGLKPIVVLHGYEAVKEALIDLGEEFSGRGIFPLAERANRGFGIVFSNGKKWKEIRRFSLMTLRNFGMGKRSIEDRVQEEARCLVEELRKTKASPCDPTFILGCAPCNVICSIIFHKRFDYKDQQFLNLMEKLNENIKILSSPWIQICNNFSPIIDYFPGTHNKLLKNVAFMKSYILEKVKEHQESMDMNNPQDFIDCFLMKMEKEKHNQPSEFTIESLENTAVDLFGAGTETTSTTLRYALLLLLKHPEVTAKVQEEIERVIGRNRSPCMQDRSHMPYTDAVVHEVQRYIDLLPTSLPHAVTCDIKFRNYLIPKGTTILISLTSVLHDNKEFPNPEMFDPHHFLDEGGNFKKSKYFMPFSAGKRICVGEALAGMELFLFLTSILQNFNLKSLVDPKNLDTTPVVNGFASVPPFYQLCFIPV
# D1 mod = allosteric modulators of human D1 dopamine receptor. B-score at 10 µM. P21728. HEK293 D1, CRE-luciferase, dopamine EC30 potentiation; actives deviate in either direction. hit rate 5.9% among 58,000. AID 641;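 active = luminescence count or its row- and column-corrected plate score outside the 99.7% band of the plate's sample wells, on either side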
# hDAT+cocaine = changed human dopamine transporter uptake under cocaine IC80; B-score at 10 µM; LLC-PK1 hDAT cells, [14C]-dopamine uptake with cocaine IC80; actives deviate in either direction; AID 449768; hit rate 1.3% among 110,000;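 active = Z score or B-score, a plate-position-corrected score, falls beyond the plate's 99.7% confidence bounds, in either direction; inactive = both scores lie inside the 99.7% bounds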;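 also: scored against the spread of the other compound wells on the same plate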
# CYP2C9 act = increases human cytochrome P450 2C9 activity. P11712. recombinant CYP2C9, luciferin-H conversion, luminescence; active compounds read high; factor 1 = untreated enzyme, 0 = blocked. activation factor at 5 µM. hit rate 1.4% among 96,000;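 active = activation factor of 2 or more for CYP2C9 at a 5 µM dose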;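 also: 0 = sulfaphenazole-blocked wells and 1 = vehicle-only wells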
# CYP2C19 inh = blocks human cytochrome P450 2C19; CYP2C19 Supersomes, luciferin-H EGE luminescence, 30 min; P33261; inhibition, % at 5 µM; hit rate 21% among 96,000;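 active = CYP2C19 inhibition above a set limit at 5 µM in the primary screen, cut at about 50% in these data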;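 also: plate controls were negative control wells for no effect and 2.5 mM tranylcypromine positive control for full effect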
# CYP2C19 activ = cytochrome P450 2C19 (human) activation; recombinant CYP2C19, luciferin-H EGE luminescence; active compounds read high; 0 = fully inhibited enzyme, 1 = untreated enzyme; activation factor at 5 µM; 96,000 tested, under 10 active; AID 1025;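 active = activation factor of at least 2 at 5 µM in the primary screen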;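 also: 0 = wells with 2.5 mM tranylcypromine and 1 = vehicle-only wells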
# D1 PAM confirm = confirmation of human D1 dopamine receptor allosteric modulators; shares compounds with D1 mod; HEK293 D1 CRE-luciferase, dopamine EC30 potentiation; active compounds read high; luminescence at 10 µM; hit rate 88% among 2,200; AID 642;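 active = luminescence in either of two replicates above the same-plate mean plus 3 SD of the low-dose dopamine control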
# D1 no dopamine = D1 (human) signaling in absence of dopamine | hit rate 0.8% among 1,900 | shares compounds with D1 mod | luminescence at 10 µM | HEK293 D1 CRE-luciferase, luminescence, no dopamine; active compounds read high; in the data active = luminescence above about 3900
# Isoprot counter = alters isoproterenol CRE-luciferase response in HEK293 cells; AID 647; hit rate 63% among 2,200; shares compounds with D1 mod; calls only at 10 µM; HEK293 D1 CRE-luciferase, isoproterenol EC30 counter-screen;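 active = luminescence in either replicate above plate mean of wells with a partly effective reference agonist dose plus 3 SD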;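 also: isoproterenol raises cAMP through native beta-adrenoceptor Gs so signal bypasses D1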
# Numbers without * were called inactive; i = inactive; · = no result shown; + = active, no number. An excerpt weighted towards active compounds, which were near 28% of everything screened.
SMILES,CYP2C9 inh,D1 mod,hDAT+cocaine,CYP2C9 act,CYP2C19 inh,CYP2C19 activ,D1 PAM confirm,D1 no dopamine,Isoprot counter
CC(Sc1nc(N2CCOCC2)c2c(c1C#N)CC(C)(C)OC2)C(=O)Nc1ccccc1 (stereo unspecified),·,5.2*,-0.24,·,·,·,9724*,1700,+
COc1ccc(Cn2c(=O)n(Cc3ccco3)c(=N)c3c4c(sc32)COC(C)(C)C4)cc1,91*,21*,0.13,0.1,61*,0.4,22180*,1932,+
Cc1cc2ccccc2c(=O)n1CC(=O)NCC(=O)N1CCN(c2ccccc2F)CC1,-110,3.4*,-0.24,2.1*,-4,1,7784,1604,i
CC(C)(C)[C@H]1C=C(C(N)=O)O[C@@H](OCCCCO)C1,·,·,-0.62,·,·,·,·,·,·
O=C(N/N=C/c1ccc2c(c1)OCO2)/C(=C/c1ccc2c(c1)OCO2)NC(=O)c1ccccc1,-3,·,·,1,-5,1,·,·,·
CCOC(=O)c1cnc(-n2nc(C)cc2C)nc1Nc1ccc(OC)cc1,0,·,-0.35,1,0,1,·,·,·
CCOc1ccc(-c2nc(-c3ccc(OC)c(OC)c3)no2)cc1OCC,-19,-0.4,1.2,1.2,-21,1.2,·,·,·
Nc1nc(OCC(F)(F)F)cc(Oc2ccccc2F)n1,14,8.7*,0.74,0.9,59*,0.4,14824*,1612,+
Cn1c(SCc2ccccn2)nnc1-c1cnccn1,6,·,0.2,0.9,10,0.9,·,·,·
CCCC(C)c1nnc(NC(=O)C2CCCO2)s1 (stereo unspecified),-11,-0.64,-0.88,1.1,2,1,·,·,·
CC(C)CNC(=S)NNC(=O)c1ccc(OC(F)F)cc1,9,·,-0.12,0.9,26,0.7,·,·,·
CCc1ccc(-c2nc(CN3CCC(C(=O)NCc4ccco4)CC3)c(C)o2)cc1,22,-0.046,-0.22,0.8,11,0.9,·,·,·
CC(=O)Nc1ccc(NC(=O)c2c(C)nc3ccccn23)cc1,-2,0.19,1.1,1,2,1,·,·,·
CC(C)CCn1c(Sc2nc3ccccc3s2)nc2c1c(=O)[nH]c(=O)n2C,35,21*,0.45,0.7,13,0.9,19816*,1612,+
CC(=O)Nc1cc2c(cc1C(=O)c1ccccc1)OCCO2,6,6.3*,·,0.9,30,0.7,8592*,1552,+
CC(CC(=O)NCc1cccnc1)c1ccccc1 (stereo unspecified),·,·,-0.22,·,·,·,·,·,·
Cc1cc(C)n(-c2nc3c(c(=O)[nH]c(=O)n3C)n2Cc2ccccc2)n1,-9,7.9*,-0.19,1.1,-7,1.1,11052*,1636,+
c1coc(CNc2nc(-c3ccncc3)cs2)c1,·,3.6*,0.59,·,·,·,8460*,1716,+
Cc1ccc(-n2nnc3c(=O)n(Cc4cc(C)ccc4C)cnc32)cc1,·,0.44,1.6,·,·,·,·,·,·
CC(=O)Nc1cc(C(N)=O)c(Cl)cc1Cl,-16,0.013,-0.34,1.2,-12,1.1,·,·,·
O=C(O)[C@H](Cc1ccccc1)NC(=O)N1CCOCC1,-7,0.067,-0.35,1.1,-4,1,·,·,·
CCN1CCN(C(c2cc(OC)c(OC)c(OC)c2)c2nnnn2C(C)C)CC1 (stereo unspecified),-6,0.46,0.02,1.1,7,0.9,·,·,·
Oc1ccc(-c2nc(-c3ccc(O)c(O)c3)cs2)cc1,26,6.7*,-0.13,0.7,9,0.9,7572*,2480,+
COc1cccc(C2c3c(oc4ccc(F)cc4c3=O)C(=O)N2CCCN2CCOCC2)c1 (stereo unspecified),-4,3.8*,·,1,-20,1.2,6980,1496,i
